Screening data from PubChem.
MITF inhib: MITF inhibition; 37,000 compounds, 0.28% hits; inhibition, % (concentration not given with the values); TRPM1 promoter luciferase, luminescence, 24 h; AID 2240; in the data active means inhibition above about 85%; inconclusive means no clear call, values can overlap the other calls; inactive means below about 68%;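 further: human melanocyte line stably carrying TRPM1 promoter luciferase reporter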
Hedgehog inh: blocks Sonic Hedgehog signaling; Shh-LIGHT2 Gli-luciferase reporter, 30 h; inhibition, % (concentration not given with the values); 22,000 compounds, 2.1% hits; AID 2313;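 active means mean inhibition across valid replicates above about 65%, limit read from the data; inconclusive means mean under the limit, yet half or more replicates past it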;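 further: pathway switched on by Shh-conditioned medium diluted 1 in 25 in low serum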
NOMO-1 viab: STK33 inhibitor candidate reducing NOMO-1 cell viability; NOMO-1 AML viability, CellTiter-Glo luminescence, 72 h; inhibition, % (no concentration beside the values); 37,000 compounds, 7.5% hits; in the data active means inhibition above about 80%; inconclusive means no clear call, values can overlap the other calls
Starred values were filed as active, the others as inactive; ? = inconclusive; nt = not tested or not shown. Hits are enriched below; roughly 7.8% of the tested compounds scored in any of these assays.

SMILES	MITF inhib	Hedgehog inh	NOMO-1 viab
CCC(C)[C@H]1C(=O)O[C@H](C(C)C)C(=O)N(C)[C@@H](C(C)C)C(=O)O[C@H](C(C)C)C(=O)N(C)[C@@H](C(C)C)C(=O)O[C@H](CC(C)C)C(=O)N1C (some centres not stated)	78	106*	119*
COc1ccc(NC(=O)Nc2ccc3c(c2)C(=O)N([C@@H](C)CO)C[C@H](C)[C@@H](CN(C)C(=O)Nc2ccc4c(c2)OCO4)O3)cc1	-1	1	-7
C[C@@H]1CCCCO[C@@H](CN(C)Cc2ccc(C(F)(F)F)cc2)[C@@H](C)CN([C@H](C)CO)C(=O)c2cc(NS(=O)(=O)c3cccs3)ccc2O1	51	?	110*
COc1ccc(S(=O)(=O)Nc2ccc3c(c2)CC(=O)N([C@H](C)CO)C[C@@H](C)[C@H](CN(C)S(=O)(=O)c2cn(C)cn2)O3)cc1	-7	12	-7
COc1ccccc1NC(=O)CN1C(=O)C2C3CCC(C3)C2C1=O (configuration not stated)	38	nt	10
CC1CCCC(C)N1C(=S)NCCCN1CCOCC1 (configuration not stated)	6	-11	110*
C[C@@H]1CCCCO[C@@H](CN(C)C(=O)Nc2ccc(F)cc2)[C@@H](C)CN([C@H](C)CO)C(=O)c2cc(NC(=O)NC3CCCCC3)ccc2O1	12	-21	39
Cc1ccc(C(O)(COC(=O)C(C)C)COC(=O)C(C)C)c(O)c1	-14	-22	117*
C[C@@H]1CN([C@@H](C)CO)C(=O)c2cccc(N(C)C)c2O[C@H]1CN(C)C(=O)Nc1ccccc1	0	-40	32
COc1ccc(CN(C)C[C@@H]2Oc3c(NC(=O)Nc4ccc(F)cc4)cccc3C(=O)N([C@@H](C)CO)C[C@H]2C)cc1	18	30	110*
C[C@H]1CN([C@@H](C)CO)C(=O)c2cccc(NC(=O)CCCCCC(=O)Nc3ccccc3N)c2O[C@@H]1CN(C)S(=O)(=O)c1ccccc1	-4	nt	60
C[C@H]1CN([C@@H](C)CO)C(=O)c2cc(NS(=O)(=O)c3ccc(F)cc3)ccc2O[C@@H]1CN(C)Cc1ccc(C(=O)Nc2ccccc2N)cc1	-3	nt	7
COc1cc(/C=C/c2ccc(OC)c(OC)c2)c(CC=C(C)C)c(OC)c1	3	2	19
C[C@@H]1CN([C@H](C)CO)C(=O)Cc2cc(NC(=O)Cc3ccccc3)ccc2O[C@H]1CN(C)CC1CCCCC1	0	-38	38
COc1cccc(-c2cc(=O)c3ccccc3o2)c1N	-16	-122	64
COc1ccc(CN(C)C[C@H]2Oc3c(NC(=O)Nc4ccc5c(c4)OCO5)cccc3C(=O)N([C@H](C)CO)C[C@@H]2C)cc1	-14	-22	35
C[C@H](CO)N1C[C@H](C)[C@@H](CN(C)C(=O)Nc2ccc3c(c2)OCO3)Oc2ccc(NC(=O)Nc3ccc4c(c3)OCO4)cc2C1=O	-5	?	-7
Cc1noc(C)c1NC(=O)Nc1cccc2c1O[C@H](CN(C)Cc1ccc(-c3ccccc3)cc1)[C@@H](C)CN([C@H](C)CO)C2=O	42	-27	111*
Cc1ccc(C(=O)c2cccs2)s1	-47	-102	40
Cn1nnc2cc(NC(=O)NCCO)ccc21	-12	nt	17
C[C@@H]1CCCCO[C@@H](CN(C)C(=O)Nc2ccc3c(c2)OCO3)[C@@H](C)CN([C@H](C)CO)C(=O)c2cc(NS(C)(=O)=O)ccc2O1	8	-13	27
COc1ccc(N=Cc2c(O)ccc3oc4c(c23)CCCC4)cc1	10	0	99*
C[C@H](CO)N1C[C@H](C)[C@@H](CN(C)S(=O)(=O)c2ccc(F)cc2)Oc2c(cccc2N(C)C)C1=O	10	35	8
Cc1nc(SCC(=O)NCc2ccco2)c2c3c(sc2n1)CCC3	-24	nt	14
Cc1ccc(-c2noc(CN(C(=O)c3ccccc3-c3ccccc3)C(C)C)n2)cc1	37	nt	87*
SMILES	MITF inhib	Hedgehog inh	NOMO-1 viab
COC(=O)c1cc(NC(=O)CN(c2ccc(F)c(Cl)c2)S(C)(=O)=O)ccc1Cl	-3	nt	96*
COC(=O)COc1cccc(NC(=O)c2ccc(Cl)c(Cl)c2)c1	4	nt	108*
C[C@H](CO)N1C[C@H](C)[C@@H](CN(C)CC2CCCCC2)Oc2c(NC(=O)c3nc4ccccc4s3)cccc2C1=O	48	-4	108*
C[C@H]1CN([C@@H](C)CO)C(=O)c2cc(NC(=O)Nc3ccccc3)ccc2O[C@H]1CN(C)C(=O)Nc1cccc2ccccc12	-5	-17	8
COC(=O)COc1cccc(NC(=O)c2ccccc2-c2ccccc2C(=O)O)c1	0	nt	-4
COC(=O)COc1ccc(NC(=O)c2ccc(NC(C)=O)cc2)cc1	-8	nt	118*
COc1ccc(S(=O)(=O)Nc2ccc3c(c2)C(=O)N([C@H](C)CO)C[C@H](C)[C@H](CN(C)C(=O)Nc2ccc4c(c2)OCO4)OCCCC[C@@H](C)O3)cc1	1	nt	13
C[C@@H]1CN([C@H](C)CO)C(=O)Cc2cc(NC(=O)Nc3ccc(F)cc3)ccc2O[C@H]1CN(C)Cc1ccc(Cl)c(Cl)c1	20	-3	94*
C[C@H](CO)N1C[C@H](C)[C@H](CN(C)Cc2ccccc2)Oc2c(NC(=O)NC3CCCCC3)cccc2C1=O	13	-26	38
C[C@H]1CN([C@@H](C)CO)C(=O)c2cccc(NC(=O)c3ccc(-c4nccs4)cc3)c2O[C@H]1CN(C)S(=O)(=O)c1ccc(Cl)cc1	-16	93*	9
Cc1noc(C)c1NC(=O)Nc1cccc2c1O[C@@H](CN(C)S(C)(=O)=O)[C@H](C)CN([C@H](C)CO)C2=O	-3	11	18
C[C@@H]1O[C@@H](O[C@H]2[C@H](O[C@H]3[C@H](O[C@H]4CC[C@@]5(C)C(CC[C@]6(C)C5CC=C5[C@@H]7CC(C)(C)C[C@@H](O)[C@]7(C)CC[C@]56C)[C@@]4(C)CO)O[C@H](C(=O)O)[C@@H](O)[C@@H]3O)OC[C@H](O)[C@@H]2O)[C@H](O)[C@H](O)[C@H]1O (some centres not stated)	-7	23	18
COc1ccc(NC(=O)CN(c2ccc(F)c(Cl)c2)S(C)(=O)=O)cc1OC	-26	nt	14
CCn1cc(CN(C)C(=S)Nc2ccc(OC)c(OC)c2)c(C)n1	-18	nt	9
COc1ccc(C(=O)NC(c2ccccc2)c2ccccc2)cc1	7	23	32
COc1ccccc1NC(=O)Cn1nc(C)c([N+](=O)[O-])c1C	36	nt	12
O=C(CSc1nc2ccccc2nc1N1CCCC1)Nc1ccccc1	-60	-26	43
CC1(C)CC[C@]2(C(=O)O)CC[C@]3(C)C(=CCC4[C@@]5(C)CC[C@H](O[C@@H]6O[C@H](C(=O)O)[C@@H](O[C@@H]7OC[C@@H](O)[C@H](O)[C@H]7O)[C@H](O)[C@H]6O)C(C)(C)C5CC[C@]43C)C2C1O (some centres not stated)	-8	-18	-5
Cc1cc(N(CC(=O)Nc2ccc(F)c(F)c2)S(C)(=O)=O)ccc1Br	17	nt	30
C[C@@H]1CCCCO[C@H](CN(C)Cc2ccc(C(F)(F)F)cc2)[C@@H](C)CN([C@H](C)CO)C(=O)c2cc(NS(=O)(=O)c3cccs3)ccc2O1	11	29	77
Cc1ccc(S(=O)(=O)Nc2ccc3c(c2)C(=O)N([C@@H](C)CO)C[C@@H](C)[C@@H](CN(C)C(=O)Nc2ccc4c(c2)OCO4)O3)cc1	1	-12	4
C[C@@H]1CN([C@H](C)CO)C(=O)c2cccc(NS(=O)(=O)c3ccc(Cl)cc3)c2O[C@H]1CN(C)C(=O)Nc1ccc2c(c1)OCO2	2	-3	-5
C[C@@H]1CN([C@H](C)CO)C(=O)c2cccc(NC(=O)Nc3ccc4c(c3)OCO4)c2O[C@H]1CN(C)C	-11	11	40
C[C@H](CO)N1C[C@H](C)[C@H](CN(C)Cc2ccc3c(c2)OCO3)Oc2c(NC(=O)Nc3ccc(C(F)(F)F)cc3)cccc2C1=O	27	-21	104*
CCn1cc(C(=O)NC(=S)Nc2sc3c(c2C(=O)OC)CCCCCC3)cn1	7	nt	22
C[C@H](CO)N1C[C@H](C)[C@H](CN(C)Cc2ccc(C(=O)O)cc2)Oc2ccc(NC(=O)Nc3ccc(C(F)(F)F)cc3)cc2CC1=O	-5	7	18
